High-throughput results as filed in PubChem.
TGFb SMAD3 inh: TGF-b pathway inhibition; HepG2 CAGA-GFP TGF-b/SMAD3 reporter, GFP fluorescence, 18 h; TGF-beta stimulated, 500 pg/mL final; Potency, µM (doses to about 46.1 µM), for inactives: top-dose activity, negative = inhibition, usual class: inhibitors; 1.2% of 410,000 active; AID 588855; also: potency is read from the fitted curve at half-maximal effect; % is scaled to controls: 0 for no effect and ±100 for the full control effect; nearly all actives have a fitted effect of over 65% in size
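First, reporter cells (HEPG2 CAGA-GFP) rested 2 h at 37 degrees C. Next, compounds were pinned in and TGF-beta added to 500 pg/mL final. After 18 h, GFP was imaged per cell and summed per well.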
DT40 TDP1 CPT: growth inhibition of DT40 Tdp1-/-;hTDP1 cells with camptothecin (screen for TDP1 inhibitors); chicken DT40 Tdp1-/-;hTDP1 cells + 20 nM CPT, ATP luminescence, 48 h; Potency, µM (series often up to 46.2 µM), for the others: at the highest dose activity change, negative = growth inhibition, hits mostly inhibitors; 12% of 420,000 active; also: potency is read from the fitted curve at half-maximal effect; % is scaled to controls: 0 for no effect and ±100 for the full control effect; nearly all actives have a fitted effect of over 55% in size
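Chicken DT40 Tdp1-/- cells complemented with human TDP1, 400 cells/well, exposed to compounds plus 20 nM camptothecin for at least 48 h at 37 C; viability read as ATP content by CellTiter-Glo luminescence.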
HepG2 tox: kills HepG2 cells in TGF-b inhibitor counter-screen; Potency, µM (titrated, usually from 46.1 µM), inactives show at the top dose activity change, negative = cytotoxicity, hits mostly cytotoxic; 0.76% of 410,000 active; HepG2 CAGA-GFP viability, ATP luminescence, 18 h; AID 588856; also: potency is read from the fitted curve at half-maximal effect
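HepG2 CAGA-GFP cells (1000/well, DMEM with 1% FBS) received compound, then TGF-beta at 500 pg/mL final, and were incubated 18 hours at 37 degrees C. Viability was read by CellTiter-Glo luminescence. Media-only wells were set as complete cell-killing and DMSO as no toxicity.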
IL-1B inflam inh: inflammasome signaling inhibition, IL-1 beta readout; activity change, % at 57.5 µM; 4.7% of 360,000 active; THP-1 LPS/ATP IL-1B secretion, AlphaLISA, 16 h; stronger effect = lower value; AID 743279; in the data active = activity change below about -50%; inconclusive = mostly about -30% to -49%; also: % is scaled to controls: 0 for no effect and ±100 for the full control effect
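Secreted IL-1B measured by AlphaLISA bead assay after 16 h compound exposure of THP-1 cells; compounds (final up to 57.5 uM) added 1 h before LPS (250 ng/mL) and ATP (1.25 mM) stimulation; lower signal means less secretion.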
TDP1 block: inhibitors of human tyrosyl-DNA phosphodiesterase TDP1 | Q9NUW8 | 0.28% of 350,000 active | Potency, µM (titrated, usually from 130 µM), inactives show at the highest dose activity change, negative = inhibition, usual class: inhibitors | recombinant TDP1, AlphaScreen DNA substrate cleavage; also: potency is read from the fitted curve at half-maximal effect; % is scaled to controls: 0 for no effect and ±100 for the full control effect; nearly all actives have a fitted effect of over 40% in size
Target sequence (Q9NUW8 whole entry, looked up): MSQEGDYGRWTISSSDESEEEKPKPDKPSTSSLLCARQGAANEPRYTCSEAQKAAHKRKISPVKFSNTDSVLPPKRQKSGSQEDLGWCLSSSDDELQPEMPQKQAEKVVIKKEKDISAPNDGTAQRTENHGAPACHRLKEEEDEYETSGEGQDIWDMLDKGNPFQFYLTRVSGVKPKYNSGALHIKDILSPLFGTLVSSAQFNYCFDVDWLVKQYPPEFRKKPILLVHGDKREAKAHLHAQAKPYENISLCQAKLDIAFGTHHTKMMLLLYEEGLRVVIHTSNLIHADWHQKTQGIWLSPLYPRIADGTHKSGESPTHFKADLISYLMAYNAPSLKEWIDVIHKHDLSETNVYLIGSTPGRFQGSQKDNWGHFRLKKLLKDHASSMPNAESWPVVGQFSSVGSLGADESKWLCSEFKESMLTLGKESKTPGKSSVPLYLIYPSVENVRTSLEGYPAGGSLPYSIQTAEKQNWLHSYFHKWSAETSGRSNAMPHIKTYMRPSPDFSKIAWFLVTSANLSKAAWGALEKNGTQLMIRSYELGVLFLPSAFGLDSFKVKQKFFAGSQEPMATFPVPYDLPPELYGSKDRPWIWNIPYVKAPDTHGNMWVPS
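Steps: enzyme plus compound, 15 min RT; add biotin/phosphotyrosine-FITC oligonucleotide (15 nM final), react 5 min; add donor/acceptor beads (10 ug/ml final), 10 min; read AlphaScreen. Tdp1 at 1 nM final.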
TDP1 cell noCPT: qHTS for Inhibitors of human tyrosyl-DNA phosphodiesterase 1 (TDP1): qHTS in cells in absence of CPT; DT40 Tdp1-/- hTDP1 cells, no CPT, ATP luminescence, 48 h; Potency, µM (titrated, usually from 46.2 µM), inactives show at the highest dose activity change, negative = growth inhibition, most hits filed as inhibitors; 15% of 420,000 active; AID 686978, 2013; also: potency is read from the fitted curve at half-maximal effect; % is scaled to controls: 0 for no effect and ±100 for the full control effect; nearly all actives have a fitted effect of over 55% in size
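Camptothecin absent (DMSO only). Human TDP1-complemented DT40 knockout cells, 400 cells/well, 37 °C for minimum 48 hr; ATP measured via CellTiter-Glo, 30 min dark incubation, luminescence.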
* hit, by the source's call; ? = inconclusive; . = no result given; [ ] = dose if it differs, or a comment. An excerpt weighted towards active compounds, which were near 18% of everything screened. Unless noted, calls follow the shape of the dose curve; as a rule, active = well fitted curve in the direction sought with a large enough effect; inconclusive = small, poorly fitted or top-dose-only effect, or another doubt; inactive = no such curve, though single readings can be large; an effect the other way counts as inactive or inconclusive.

SMILES	TGFb SMAD3 inh	DT40 TDP1 CPT	HepG2 tox	IL-1B inflam inh	TDP1 block	TDP1 cell noCPT
O=C(Nc1nc2ccc(Cl)cc2s1)C1CC1	?	-26.7%	-14.3%	25.3	.	?
COc1ccc(OC)c(Nc2nc(-c3ccc(C)cc3)nc3ccccc23)c1	4.5%	?	-1.1%	.	9.3%	-28.2%
Cc1cccc2c(=O)c(-c3ccc4c(c3)OCO4)c(NC(=O)c3ccco3)oc12	-5.1%	?	-23.0%	14.7	3.6%	-25.9%
CN(CCCC(=O)NCCc1ccccc1)S(=O)(=O)c1ccc([N+](=O)[O-])cc1	9.5%	4.8%	1.0%	15.8	3.8%	-18.3%
CC[n+]1ccccc1/C=C/c1ccc(N(C)C)cc1	?	1.03µM*	-32.5%	-57.2*	6.1%	0.461µM*
CCOc1ccc2nc(N(Cc3cccnc3)C(=O)c3ccc4c(c3)OCCO4)sc2c1	0.4%	?	-3.0%	.	8.1%	20.6µM*
O=C(/C=C1\OCc2cc(OCc3ccccc3)ccc21)OCc1ccccc1	.	?	.	-8.1	.	?
COc1ccccc1C(=O)N/N=C/c1c[nH]c2ccccc12	-2.8%	-4.6%	-24.4%	6.8	.	-18.6%
O=C(NCCc1ccc(Cl)cc1)c1cc(S(=O)(=O)N2CCCC2)ccc1F	-4.7%	25.9µM*	-38.9%	-5.0	.	16.4µM*
COc1ccc(C2CC(c3cccs3)=NN2C(=O)CSC2=NCCS2)cc1 (centres undefined)	-5.4%	-40.7%	-12.5%	-81.0*	3.6%	?
CN(C)c1ccc(/C=N/NC(=O)c2ccc3c(c2)OCCO3)cc1	-2.7%	-27.6%	-31.0%	0.0	6.8%	-14.7%
O=C(O)/C(=C\c1ccccc1OC(F)F)Sc1nnc(-c2ccc(F)cc2)o1	1.8%	20.6µM*	-14.1%	-24.4	-1.2%	?
O=C(N/N=C/c1ccccc1OC(=O)c1ccc2c(c1)OCO2)c1cccc(F)c1	0.0%	1.16µM*	-28.9%	121.6	2.6%	1.3µM*
O=S(=O)(c1ccc(Br)cc1)N1CCN(c2ccccc2)CC1	5.3%	12.7%	-3.7%	7.9	.	-2.1%
CCOc1ccc(CCNC(=O)COC(=O)c2cc(=O)[nH]c3ccccc23)cc1OCC	-7.6%	-19.1%	-31.7%	10.0	.	-9.3%
CN(C)c1cc(NC(=O)CNC(C)(C)C)c(O)c2c1C[C@H]1C[C@H]3[C@H](N(C)C)C(=O)C(C(N)=O)=C(O)[C@@]3(O)C(=O)C1=C2O	.	10.1%	.	.	.	4.5%
CCC(C)NC(=O)c1sc2ncccc2c1-n1c(C)ccc1C (centres undefined)	-20.7%	20.6µM*	-32.3%	.	4.1%	25.9µM*
COC(=O)N1CCC2(CCCN(Cc3cc(C(F)(F)F)cc(C(F)(F)F)c3)C2)CC1	.	-2.3%	.	.	.	1.2%
O=C(NCCN1CCOCC1)c1ccc2c(c1)N(Cc1c(F)cccc1Cl)C(=O)c1ccccc1S2	?	?	-16.3%	0.0	5.7%	?
Cc1ccccc1-c1nc(CN2CCCC(C(=O)NCc3ccc(Cl)cc3)C2)c(C)o1 (centres undefined)	3.9%	-23.3%	-4.6%	.	-1.2%	?
COc1ccc(N2CCN(C(=O)CSc3ccc([N+](=O)[O-])cc3)CC2)cc1	9.9%	?	-3.5%	-9.8	4.8%	23.1µM*
Cc1cc(-c2ccc(N=Nc3ccc4c(S(=O)(=O)O)cc(S(=O)(=O)O)c(N)c4c3O)c(C)c2)ccc1N=Nc1ccc2c(S(=O)(=O)O)cc(S(=O)(=O)O)c(N)c2c1O	.	7.5µM*	.	.	24.1%[56.1 µM]	11.9µM*
Cc1cc(C)cc(NC(=S)Nc2cccc3cnccc23)c1	11.6%	-4.5%	0.6%	-17.5	5.0%	?
O=C(CCC(=O)NNc1nc2ccccc2c2nc(-c3ccccc3)nn12)NCCCN1CCOCC1	6.1%	-6.0%	-20.2%	-14.1	0.0%	-19.1%
COc1ccc(Cc2nc3ccc(C(=O)NC(C)Cc4ncccc4C)cc3o2)cc1OC (centres undefined)	?	18.4µM*	-26.5%	-8.4	3.1%	?
